Rows were chosen to be rich in hits. Some 3.1% of all compounds tested hit in one or more screens of this group.
BoNT-A LC inh2 – blocks Botulinum neurotoxin A light chain protease | actives 0.17% (n = 360,000) | inhibition, % at 10 µM | multiplex microsphere protease substrate cleavage, flow cytometry | AID 588499; note: plate controls were buffer without enzyme for full effect and enzyme alone for no effect
Anthrax LF inh2 – inhibitors of Bacillus anthracis lethal factor protease; P15917; multiplex microsphere protease cleavage assay, LF; inhibition, % at 10 µM; actives 0.12% (n = 360,000); AID 588501; note: plate controls were buffer without enzyme for full effect and enzyme alone for no effect
Target sequence (P15917 whole entry, looked up): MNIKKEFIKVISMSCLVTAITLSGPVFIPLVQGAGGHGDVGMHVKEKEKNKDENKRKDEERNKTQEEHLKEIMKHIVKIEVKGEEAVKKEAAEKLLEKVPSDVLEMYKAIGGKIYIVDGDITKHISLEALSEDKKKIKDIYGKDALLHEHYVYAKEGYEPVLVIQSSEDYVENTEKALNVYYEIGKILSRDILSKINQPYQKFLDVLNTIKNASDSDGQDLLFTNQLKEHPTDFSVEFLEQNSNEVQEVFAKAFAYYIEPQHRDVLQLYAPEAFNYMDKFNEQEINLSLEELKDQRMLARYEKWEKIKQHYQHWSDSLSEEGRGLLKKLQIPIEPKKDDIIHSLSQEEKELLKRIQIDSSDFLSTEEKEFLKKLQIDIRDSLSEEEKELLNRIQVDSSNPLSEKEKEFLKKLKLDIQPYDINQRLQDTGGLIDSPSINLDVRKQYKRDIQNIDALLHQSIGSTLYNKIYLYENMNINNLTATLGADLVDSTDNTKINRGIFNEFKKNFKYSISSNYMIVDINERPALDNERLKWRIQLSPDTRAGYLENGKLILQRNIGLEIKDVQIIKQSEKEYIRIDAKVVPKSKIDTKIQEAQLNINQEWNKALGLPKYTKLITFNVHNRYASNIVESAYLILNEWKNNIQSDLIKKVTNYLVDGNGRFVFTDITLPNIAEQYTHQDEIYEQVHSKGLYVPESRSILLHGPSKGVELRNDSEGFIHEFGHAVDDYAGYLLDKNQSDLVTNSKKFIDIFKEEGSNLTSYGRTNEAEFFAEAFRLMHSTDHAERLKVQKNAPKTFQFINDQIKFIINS
SSB-PriA inh – blocks PriA binding to SSB C-terminal tail | AID 1272365 | actives 0.6% (n = 430,000) | AlphaScreen SSBct-PriA binding, biotinylated peptide | inhibition, % at 33 µM; in the data active = inhibition mostly above about 37%, no sharp cut-off; inactive = mostly below about 20%;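 note: plate controls were negative control peptide for no effect and reference peptide for full effect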
Bead autofluor – counter-screen for toxin protease inhibitors: compound fluorescence | compound autofluorescence counterscreen, microsphere flow cytometry; hits give high values | fluorescence intensity (test concentration not listed) | actives 3.1% (n = 360,000); in the data active = fluorescence intensity above about 16000; inconclusive = no clear call, values can overlap the other calls
BoNT F protease – blocks Botulinum neurotoxin F light chain protease. Multiplex microsphere protease cleavage assay, flow cytometry. inhibition, % at 10 µM. actives 0.22% (n = 360,000). AID 588497; in the data active = inhibition above about 35%, passing the limit was not always enough; inconclusive = no clear call, values can overlap the other calls; note: plate controls were buffer without enzyme for full effect and enzyme alone for no effect
* = called active by the depositor; ? = inconclusive; . = not tested or not shown. Cut-off read from the data, not from the text of the source, unless noted: active = inhibition above about 30%; inconclusive = no clear call, values can overlap the other calls; inactive = below that.

SMILES	BoNT-A LC inh2	Anthrax LF inh2	SSB-PriA inh	Bead autofluor	BoNT F protease
Cc1nc2c(C(=O)NCCc3ccccc3)c[nH]n2c(=O)c1Cl	4.5	-7.6	-8.3	21299*	5.3
Cc1ccc(N2CC(C(=O)Nc3nnc(C(C)C)s3)CC2=O)cc1 (stereo not drawn)	1.2	2.3	0.0	22336*	1.6
c1ccc(-c2nc(N3CCCC3)c3ccccc3n2)nc1	.	.	54.2	.	.
COc1ccc(-n2c(COc3ccc(C)cc3)nnc2SCc2ccc(C#N)cc2)cc1	1.2	-2.3	-6.3	19083*	-1.2
CCOP(=O)(c1ccc(N(C)C)cc1)C(O)c1cccnc1 (stereo not drawn)	-0.8	-22.7	-9.3	4211	?
COC(=O)CC1COc2ccccc2N1C(=O)c1ccc(Cl)cc1 (stereo not drawn)	-1.9	-7.4	-3.6	23189*	-1.2
Cc1sc2ncnc(SCC(=O)Nc3c(C)n(C)n(-c4ccccc4)c3=O)c2c1C	.	.	84.0*	.	.
O=C(O)c1cccn(Cc2ccccn2)c1=O	.	.	16.0	.	.
O=C(NCc1ccco1)C1CC(=O)N(CCc2ccccc2)C1 (stereo not drawn)	0.0	-4.0	13.1	3474	-7.3
Cc1ccc(S(=O)(=O)N2CCN(c3nc(C(C)C)c4c(c3C#N)CC(C)(C)OC4)CC2)cc1	3.7	-1.0	-14.9	22172*	7.4
Cn1c(CSc2nc3ccccc3s2)n[nH]c1=S	-0.5	0.1	9.4	3682	-14.4
COc1ccc(-c2onc3ccc(C(=O)/C=C/N(C)C)cc23)cc1	1.3	-10.1	0.9	9723	44.9*
CC(C)(C)NC(=O)C(=O)NCC1CCN(Cc2cccs2)CC1	.	.	-34.0	.	.
CC(=O)Cc1nsc(NC(=O)c2cc(-c3ccc(Cl)c(Cl)c3)oc2C)n1	-3.2	-3.4	-12.0	23305*	-4.3
COc1ccc2nc(N(CCN(C)C)C(=O)c3cccc(C)c3)sc2c1	.	.	20.0	.	.
CCOC(=O)CNC(=O)CSc1nc2sc(C)c(C)c2c(=O)n1C	-1.9	-1.8	-6.5	23793*	-4.8
CC1Oc2ccccc2OC1C(=O)Nc1nc(-c2ccncc2)cs1 (stereo not drawn)	.	.	1.0	.	.
CC1CCN(c2cc(N3CCOCC3)c([N+](=O)[O-])cc2F)CC1	0.1	-2.3	4.9	4102	?
Cn1c(O)c(C=C2C=NN=C2c2ccccc2)sc1=S	.	.	-3.6	.	.
Cc1ccc(-c2ccc(CCC(=O)O)n2-c2cccc(O)c2)cc1	-0.1	-0.7	-0.3	19713*	-1.1
O=[N+]([O-])c1cc(F)c(N2CCCCCC2)cc1N1CCc2ccccc2C1	.	.	54.8*	.	.
CCOC(=O)c1c(NS(=O)(=O)c2ccccc2)n(CCCOC)c2nc3ccccc3nc12	6.1	2.0	46.5*	2109	5.3
O=C(CC1CCCCN1S(=O)(=O)c1ccccc1)NCCCc1ccccc1 (stereo not drawn)	.	.	16.0	.	.
CCN1CCCC1CNC(=O)COc1cc(=O)n(C)c2ccccc12 (stereo not drawn)	0.6	0.2	-6.7	23013*	0.5
Cc1ccc2sc(NC(=O)c3ccc(N(C)C)cc3)nc2c1C	.	.	-8.0	.	.
SMILES	BoNT-A LC inh2	Anthrax LF inh2	SSB-PriA inh	Bead autofluor	BoNT F protease
CC1CC(C)CN(C(=O)/C(=C\c2ccccc2)c2ccccc2)C1 (stereo not drawn)	0.5	1.0	-6.3	1873	-2.0
CC(C)c1ccc(O)c(NC(=O)c2cccnc2)c1	-1.2	-2.1	4.8	20393*	-1.2
CCC(=NN1CCCCC1)c1c(O)[nH]c(=O)[nH]c1=O	.	.	4.0	.	.
C=CCn1cc(/C=N/Nc2nc3ccccc3[nH]2)c2ccccc21	-1.0	-3.6	.	2209	-9.8
Cc1cc(C)n(-c2nc3ccccc3n3cnnc23)n1	0.8	-4.1	-4.8	4280	0.1
Cn1cc(Br)c(C(=O)NC2C3CC4CC(C3)CC2C4)n1 (stereo not drawn)	?	-0.7	-7.4	20443*	-3.2
Cc1ccc(-n2ccnc2N2CCN(C(=O)c3c(F)cccc3F)CC2)cc1	.	.	78.1*	.	.
COc1ccc(OCC(=O)Nc2cc(OC)cc(OC)c2)cc1	1.6	0.5	-16.3	7744	-5.0
CC1CCC2(CC1)Nc1ccccc1C(=O)N2c1ccccc1 (stereo not drawn)	0.7	1.4	-2.5	4232	8.6
COc1ccc(CNC(=O)N2CCN(CCn3ccnc3-c3ccccc3)CC2)cc1OC	.	.	-16.0	.	.
Cc1cccc(NC(=O)Nc2ccc(CN3CCN(c4ccccn4)CC3)cc2)c1	.	.	41.0*	.	.
CCOc1ccccc1-c1nc(CN2CCN(C(=O)c3ccco3)CC2)c(C)o1	0.4	-1.4	-5.8	5496	-1.4
Cc1ccc(C(=O)C[n+]2cccc3ccccc32)cc1	10.9	15.9	-12.6	5828	53.3*
O=C1CC(SCCO)C(=O)N1c1ccccc1 (stereo not drawn)	-1.0	-1.9	-0.8	23642*	-1.8
